# Experimental data published in PubChem BioAssay (NCATS).
# Records with an inconclusive call do not appear. Where a call stands in place of a potency, no number is given. Values without a mark were called inactive. Calls of active or inactive are those of the source. The call rests on the fitted dose curve; in most records, active means well fitted inhibition curve with a large enough effect; inconclusive means small, poorly fitted or top-dose-only effect; inactive means flat fitted curve, though single readings scatter.
# Columns and labels:
# HEK293 = assay: Cytotoxic Profiling of Annotated Libraries Using Quantitative High-Throughput Screening (AID 1296008); details: Five cell lines viability, CellTiter-Glo ATP luminescence, 48-72 h; max response: hits give low values; further: potency means the concentration at half of the fitted maximal effect
# Procedure, shortened: (§1)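 Compounds were pin-transferred onto cells and incubated 48 or 72 hr at 37 degree Celsius, 95% humidity. CellTiter-Glo was added, plates sat 10 min at room temperature, then ATP-coupled luminescence was imaged as the viability read-out.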
# HaCat [1] = assay: as above; details: Five cell lines viability, CellTiter-Glo ATP luminescence, 48-72 h; max response: hits give low values
# Procedure, shortened: as §1
# KB-3-1 = assay: as above; details: Five cell lines viability, CellTiter-Glo ATP luminescence, 48-72 h; max response: hits give low values
# Procedure, shortened: as §1
# NIH3T3 = assay: as above; details: Five cell lines viability, CellTiter-Glo ATP luminescence, 48-72 h; max response: hits give low values
# Procedure, shortened: as §1
# HACAT [2] = assay: qHTS assay to identify novel small-molecules to repurpose for Merkel cell carcinoma treatment (AID 1296009); details: MCC and control cell lines, CellTiter-Glo viability, 72 h; at 44.8 µM (top of the series) unless noted
# Procedure, shortened: (§2)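 qHTS format: cells treated with library compounds in DMSO across 8 (NPC) or 11 (MIPE) concentrations. Readout after 72 hr at 37 degree celsius was CellTiter-Glo luminescence.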
# HEK293T = assay: as above; details: MCC and control cell lines, CellTiter-Glo viability, 72 h; series mostly up to 44.8 µM
# Procedure, shortened: as §2
# Further: nearly all actives have a fitted effect of over 60% in size.
SMILES,outcome (HEK293),outcome (HaCat [1]),outcome (KB-3-1),max response (NIH3T3),outcome (HACAT [2]),Potency (HEK293T),max response (KB-3-1),Potency (NIH3T3),outcome (NIH3T3),outcome (HEK293T)
CC(=O)C1CCC2(C)C3=C(CCC12C)C1(C)CCC(=O)C(C)(C)C1CC3 (stereo not given),inactive,inactive,inactive,-0.504%,inactive,inactive,,,,
OC[C@H]1O[C@@H](OC(CCCCc2ccc(O)cc2)CCc2ccc(O)cc2)[C@H](O[C@@H]2OC[C@](O)(CO)[C@H]2O)[C@@H](O)[C@@H]1O (stereo not given in full),inactive,inactive,inactive,2.54%,inactive [at 17.4 µM],inactive,,,,
Cc1cccc(-c2[nH]c(CNc3ccccc3F)nc2-c2ccc3ncnn3c2)n1,inactive,inactive,,,inactive,inactive,6.62%,7.31 µM (active),,
CC(CCC1C(C(=O)O)=CC(=O)CC1(C)C)O[C@@H]1O[C@H](CO)[C@@H](O)[C@H](O)[C@H]1O (stereo not given in full),inactive,inactive,inactive,,inactive,inactive,,,inactive,
C=C[C@H]1[C@H](O[C@@H]2O[C@H](CO)[C@@H](O)[C@H](O)[C@H]2O)OC=C(C(=O)OC)[C@H]1C[C@@H]1N[C@H](C(=O)O)Cc2c1[nH]c1ccccc21,inactive,inactive,,-2.92%,inactive [at 17.4 µM],inactive,-4.8%,,,
C=C1C[C@]23C[C@H]1CC[C@H]2[C@@]12C=C[C@H](O)[C@@](C)(C(=O)O1)[C@H]2[C@@H]3C(=O)O,inactive,inactive,inactive,,inactive,inactive,,,inactive,
CNC(=O)Nc1ccc(OC)c(NC(=O)NC(=O)c2cc(F)c(F)cc2Cl)c1,inactive,inactive,,,inactive,inactive,0.332%,,inactive,
CC1CCC2(O1)C(C)(C)CC(O[C@@H]1O[C@H](CO[C@@H]3OC[C@](O)(CO)[C@H]3O)[C@@H](O)[C@H](O)[C@H]1O)CC2(C)O (stereo not given in full),inactive,inactive,inactive,,inactive [at 17.4 µM],inactive,,,inactive,
COc1cc(/C=C/C(=O)OC2CC(C)=C(C(=O)O)/C2=C/CO[C@@H]2O[C@H](CO)[C@@H](O)[C@H](O)[C@H]2O)ccc1O (stereo not given in full),inactive,inactive,inactive,,inactive [at 17.4 µM],inactive,,,inactive,
O=C(O)C[C@@H](NC(=O)c1cc(-c2ccc(-c3ccncc3)cc2)cs1)c1ccccc1,inactive,inactive,,1.34%,inactive,inactive,4.03%,,,
CC(C)CC(=O)n1cc(C(N)=O)c(=O)cc1C(O)c1ccccc1 (stereo not given),inactive,inactive,inactive,0.668%,inactive,inactive,,,,
COc1ccc(C(OC2OC(CO)C(O)C(O)C2O)C(C)O)cc1 (stereo not given),inactive,inactive,,,inactive,inactive,5.57%,,inactive,
C=C1[C@H]2[C@H](O[C@@H]3O[C@H](COC(=O)/C=C/c4cc(OC)c(O)c(OC)c4)[C@@H](O)[C@H](O)[C@H]3O)OC=C(C(=O)O)[C@H]2C[C@@H]1O,inactive,inactive,inactive,4.54%,inactive [at 17.4 µM],inactive,,,,
OC[C@H]1O[C@@H](Oc2ccc3c(c2)OC[C@H]2c4cc5c(cc4O[C@@H]32)OCO5)[C@H](O)[C@@H](O)[C@@H]1O,inactive,inactive,inactive,0.631%,inactive [at 17.4 µM],inactive,,,,
CC(=O)O[C@@H]1C[C@@]23C[C@@]24CC[C@H](OC2OC[C@@H](O)[C@H](O)[C@H]2O)C(C)(C)[C@@H]4CC[C@H]3[C@]2(C)CC3OC4(C[C@@H](C)C3[C@@]12C)OCC1(C)OC14 (stereo not given in full),inactive,inactive,,3.69%,inactive [at 17.4 µM],inactive,-4.87%,,,
COc1ccc(C(=O)O[C@H]2CC(C)=CC[C@@]3(C)[C@@H](OC(C)=O)C[C@@](O)(C(C)C)[C@H]23)cc1,inactive,inactive,,,inactive [at 17.4 µM],inactive,7.38%,,inactive,
CC1CCC2C(C)(C)C(O)CCC2(C)C12Cc1c(O)cc3c(c1O2)C(N)=NC3 (stereo not given),inactive,inactive,inactive,,inactive,inactive,,,inactive,
O=C(O[C@H]1[C@@H]2C=CO[C@@H](O[C@@H]3O[C@H](CO)[C@@H](O)[C@H](O)[C@H]3O)[C@@H]2[C@@]2(CO)O[C@@H]12)c1ccc(O)cc1,inactive,inactive,,,inactive [at 17.4 µM],inactive,3.57%,,inactive,
CC(C)CC(=O)OC[C@H]1O[C@@](COC(=O)CC(C)C)(O[C@H]2O[C@H](CO)[C@@H](O)[C@H](O)[C@H]2O)[C@@H](OC(=O)CC(C)C)[C@@H]1OC(=O)CC(C)C,inactive,inactive,,,inactive [at 17.4 µM],inactive,9.19%,,inactive,
CC1=CC2(O)/C=C/C(C)(O)CC(O)/C=C/C(=O)OC23C(=O)NC(CC(C)C)C3C1C (stereo not given),inactive,inactive,,,inactive [at 17.4 µM],inactive,-3.67%,,inactive,

SMILES,outcome (HEK293),outcome (HaCat [1]),outcome (KB-3-1),max response (NIH3T3),outcome (HACAT [2]),Potency (HEK293T),max response (KB-3-1),Potency (NIH3T3),outcome (NIH3T3),outcome (HEK293T)
O=C(/C=C/c1ccc(O)cc1)OCC1=CC2OC(=O)C3=CO[C@@H](O[C@@H]4O[C@H](CO)[C@@H](O)[C@H](O)[C@H]4O)[C@H]1[C@@H]32 (stereo not given in full),inactive,inactive,inactive,-2.28%,inactive [at 17.4 µM],inactive,,,,
C=C1[C@@H]2CC[C@@]3(C)[C@H](c4ccoc4)OC(=O)C[C@]13O[C@H]1CC(=O)C(C)(C)[C@H](CC(=O)OC)[C@]12C,inactive,inactive,,,inactive [at 17.4 µM],inactive,-1.94%,,inactive,
C/C=C(\C)C(=O)O[C@@H](C)[C@H]1CC[C@]2(O)C3CCC4C[C@@H](OC5CC(OC)C(OC6CC(OC)C(OC7CC(OC)C(OC8OC(C)C(OC9OC(CO)C(O)C(O)C9O)C(OC)C8O)C(C)O7)C(C)O6)C(C)O5)CC[C@]4(C)C3[C@H](O)[C@@H](O)[C@]12C (stereo not given in full),inactive,inactive,inactive,,inactive [at 9.27 µM],,,,inactive,inactive [at 9.27 µM]
C=C1CCC2C(C)(C)CC(=O)CC2(C)C1CCC(C)CCOC(C)=O (stereo not given),inactive,inactive,,,inactive,inactive,5.05%,,inactive,
COc1cc(/C=C/c2cc(O)cc(O[C@@H]3O[C@H](CO)[C@@H](O)[C@H](O)[C@H]3O)c2)ccc1O,inactive,inactive,,,inactive [at 17.4 µM],inactive,4.08%,,inactive,
O=C(/C=C/c1c(C(=O)O)[nH]c2cc(Cl)cc(Cl)c12)Nc1ccccc1,inactive,inactive,inactive,,inactive,inactive,,,inactive,
O=C(c1ccccn1)c1cnn2c(-c3ccncc3)ccnc12,inactive,inactive,,1.02%,inactive,inactive,-2.39%,,,
CC(=O)O[C@H]1C[C@@H]2[C@]3(CC[C@]4(C)[C@@H](C5(C)CCC(C(C)(C)O)O5)[C@@H](O)C[C@@]24C)C[C@@]32CC[C@H](O[C@@H]3OC[C@@H](O)[C@H](O)[C@H]3O)C(C)(C)[C@H]12 (stereo not given in full),inactive,inactive,inactive,1.48%,inactive [at 17.4 µM],inactive,,,,
C[C@@H]1O[C@@H](O[C@H]2[C@H](O[C@H]3[C@H](O[C@H]4CC[C@@]5(C)C(CC[C@]6(C)C5CC=C5[C@@H]7CC(C)(C(=O)O)C[C@@H](O)[C@]7(C)CC[C@]56C)[C@@]4(C)CO)O[C@H](C(=O)O)[C@@H](O)[C@@H]3O)O[C@H](CO)[C@H](O)[C@@H]2O)[C@H](O)[C@H](O)[C@H]1O (stereo not given in full),inactive,inactive,inactive,-3.63%,inactive [at 9.27 µM],,,,,inactive [at 9.27 µM]
COc1cc(C/C(=C/NC(C)=O)N(CC(=O)Cc2ccccc2)C(C)=O)cc2c1OCO2,inactive,inactive,,2.9%,inactive [at 17.4 µM],inactive,7.98%,,,
C=C1CC23CC1(O)CCC2C1=CC2OC(=O)C(C)(C2O)C1C3C(=O)O (stereo not given),inactive,inactive,inactive,-19.3%,inactive,inactive,,,,
O=S(=O)(NC1CCNCC1)c1cc(S(=O)(=O)c2ccccc2)ccc1C(F)(F)F,inactive,inactive,,,inactive,inactive,3.12%,,inactive,
CC(C)c1nc(N(C)S(C)(=O)=O)nc(-c2ccc(F)cc2)c1/C=C/[C@@H](O)C[C@@H](O)CC(=O)O,inactive,inactive,inactive,0.504%,inactive,inactive,,,,
C=C(C)C(C)C1OC23CC4(CO2)C(CCC2C5(C)CCC(OC6OCC(O)C(OC7OC(CO)C(O)C(OC8OCC(O)C(O)C8O)C7O)C6OC6OC(CO)C(O)C6O)C(C)(C)C5CCC24C)C3C(C)(O)C1OC(C)=O (stereo not given),inactive,inactive,,-2.26%,inactive [at 9.27 µM],,6.52%,,,inactive [at 9.27 µM]
C[C@H](NCc1ccc(OCc2ccccc2F)cc1)C(N)=O,inactive,inactive,,1.69%,inactive,inactive,-7.57%,,,
C=C1C2(CCC(=O)OC2(C)C)CC(OC(=O)/C(C)=C/C)C2(C)C13OC14C(=O)OC(C)(C(=O)C12C(=O)OC4C)C3OC(C)=O (stereo not given),inactive,inactive,,4.63%,inactive [at 17.4 µM],inactive,6.83%,,,
COC(=O)C1=COC(O[C@@H]2O[C@H](CO)[C@@H](O)[C@H](O)[C@H]2O)/C(=C\COC(=O)c2ccc(OC3OC(CO)C(O)C(O)C3O)c(OC)c2)C1CC(=O)OCCc1ccc(O)cc1 (stereo not given in full),inactive,inactive,inactive,1.16%,inactive [at 9.27 µM],,,,,inactive [at 9.27 µM]
COc1cc(C)c(C(=O)O[C@H]2[C@@H](O)[C@H](n3ccc(=O)[nH]c3=O)O[C@@H]2CO)c(OC)c1,inactive,inactive,,-2.57%,inactive [at 17.4 µM],inactive,-4.86%,,,
C=CC(C)(C)C12CC3C(=O)NC(Cc4cnc[nH]4)C(=O)N3C1Nc1ccccc12 (stereo not given),inactive,inactive,inactive,,inactive,inactive,,,inactive,
C=C1CCC[C@]2(C)C[C@]3(O)OC(=O)C(C)=C3C[C@@H]12,inactive,inactive,inactive,,inactive,inactive,,,inactive,
